Measurements: PubChem BioAssay (EPA / NIEHS)
The source holds several records for some structures; these can differ, active in one and inactive in another. Active and inactive are the calls of the source. How the source made its calls: active means hit-call score of the fitted dose curve at least 0.9, where 1 is the maximum; inactive means score below 0.9.

Key:
Conditions in all cases: mRNA level, 48 h; actives raise or lower the signal
CYP2C8 (gene 1558) = test: LTEA_HepaRG_CYP2C8: Life Technologies and Expression Analysis (LTEA) Assay for CYP2C8 using HepaRG (AID 2283483)
In short: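 HepaRG (human liver line), 48 h chemical exposure, 8-pt half-log series from 100 uM, 0.5% DMSO vehicle. Readout: CYP2C8 transcript by qRT-PCR, housekeeping-normalized. Bidirectional fit vs DMSO baseline.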

CYP2C9 (gene 1559) = test: LTEA_HepaRG_CYP2C9: Life Technologies and Expression Analysis (LTEA) Assay for CYP2C9 using HepaRG (AID 2283484)
In short: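 HepaRG, 48 h dosing, 8-pt half-log series, top 100 uM, 0.5% DMSO vehicle. Read-out: CYP2C9 transcript by TaqMan qRT-PCR, housekeeping-normalized (ACTB/GAPDH/POLR2A). Gain or loss fitted vs DMSO baseline.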

CYP4A11 (gene 1579) = test: LTEA_HepaRG_CYP4A11: Life Technologies and Expression Analysis (LTEA) Assay for CYP4A11 using HepaRG (AID 2283486)
In short: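 Readout is CYP4A11 mRNA induction or suppression (qRT-PCR, ACTB/GAPDH/POLR2A normalization) in human HepaRG cells after 48 h chemical treatment, concentrations to 100 uM in 0.5% DMSO, fitted bidirectionally against vehicle.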

[1] = read-out: DNA damage-inducible transcript 3 (DDIT3), DDIT3 (gene 1649); test: LTEA_HepaRG_DDIT3: Life Technologies and Expression Analysis (LTEA) Assay for DNA damage-inducible transcript 3 (DDIT3) using HepaRG (AID 2283488)
In short: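 Eight-point concentration-response (100 uM highest, half-log dilutions) in HepaRG, 48 h, duplicate wells. Endpoint: qRT-PCR mRNA, normalized (ACTB, GAPDH, POLR2A), bidirectional fitting with DMSO as baseline.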

[2] = read-out: Early growth response protein 1 (EGR1) transcription factor, EGR1 (gene 1958); test: LTEA_HepaRG_EGR1: Life Technologies and Expression Analysis (LTEA) Assay for Early growth response protein 1 (EGR1) transcription factor using HepaRG (AID 2283490)
In short: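 HepaRG, 48 h exposure, 8-pt half-log series from 100 uM, 0.5% DMSO vehicle; EGR1 transcript by TaqMan qRT-PCR (Fluidigm array), housekeeping-normalized; bidirectional fit relative to DMSO baseline.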

[3] = read-out: Ezrin (EZR), EZR (gene 7430); test: LTEA_HepaRG_EZR: Life Technologies and Expression Analysis (LTEA) Assay for Ezrin (EZR) using HepaRG (AID 2283491)
In short: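 EZR transcript levels came from Fluidigm qRT-PCR and were normalized to three housekeeping genes after 48 h chemical exposure of HepaRG cells. Dosing used an 8-point half-log series with a 100 uM top concentration in 0.5% DMSO, tested in duplicate; both directions were fitted versus vehicle.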

[4] = read-out: Cytochrome P450 3A7 (Homo sapiens) (UniProt P24462); test: LTEA_HepaRG_CYP3A7: Life Technologies and Expression Analysis (LTEA) Assay for CYP3A7 using HepaRG (AID 2283492)
In short: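 Cells were thawed, plated, cultured 48 h, then treated for a further 48 h with chemicals (eight-point half-log series from 100 uM, 0.5% DMSO). RNA was isolated and CYP3A7 expression quantified by qRT-PCR normalised to ACTB, GAPDH and POLR2A.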

CYP3A5 (gene 1577) = test: LTEA_HepaRG_CYP3A5: Life Technologies and Expression Analysis (LTEA) Assay for CYP3A5 using HepaRG (AID 2283493)
In short: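 Readout was CYP3A5 mRNA by qRT-PCR. HepaRG cultures were exposed for 48 h in serum-free induction medium to chemicals at up to 100 uM, and responses were fitted in both directions relative to DMSO vehicle.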

[5] = read-out: Fatty Acid-Binding Protein 1 (FABP1), FABP1 (gene 2168); test: LTEA_HepaRG_FABP1: Life Technologies and Expression Analysis (LTEA) Assay for Fatty Acid-Binding Protein 1 (FABP1) using HepaRG (AID 2283494)
In short: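 qRT-PCR readout of FABP1 transcript (normalized to three housekeeping genes) after 48 h chemical exposure of HepaRG cells; eight concentrations, half-log steps, max 100 uM, 0.5% DMSO vehicle; gain or loss fitted relative to DMSO baseline.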

[6] = read-out: Cytochrome P450 4A22 (Homo sapiens) (UniProt Q5TCH4); test: LTEA_HepaRG_CYP4A22: Life Technologies and Expression Analysis (LTEA) Assay for Cytochrome P450 4A22 (CYP4A22) using HepaRG (AID 2283495)
In short: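 Cryopreserved HepaRG cells, plated and cultured 48 h, then switched to serum-free induction medium and treated 48 h (duplicates, up to 100 uM, half-log steps, 0.5% DMSO). Expression change of CYP4A22 was fitted bidirectionally against vehicle.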

[7] = read-out: Cytochrome P450 7A1 (Homo sapiens) (UniProt P22680); test: LTEA_HepaRG_CYP7A1: Life Technologies and Expression Analysis (LTEA) Assay for Cytochrome P450 7A1 (CYP7A1) using HepaRG (AID 2283496)
In short: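 Using 0.5% DMSO as vehicle and baseline, chemicals were tested in duplicate over an 8-point range from 100 uM on HepaRG cells for 48 h; qRT-PCR signals were normalised to ACTB, GAPDH and POLR2A.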

[8] = read-out: Glutathione S-Transferase (GSTA2), GSTA2 (gene 2939); test: LTEA_HepaRG_GSTA2: Life Technologies and Expression Analysis (LTEA) Assay for Glutathione S-Transferase (GSTA2) using HepaRG (AID 2283497)
In short: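 qRT-PCR readout of GSTA2 transcript, normalized to three housekeeping genes, fitted bidirectionally against 0.5% DMSO baseline. Differentiated HepaRG cells received compound for 48 h at 8 concentrations (top 100 uM, half-log steps).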

[9] = read-out: Glutamate-cysteine ligase catalytic (GCLC), GCLC (gene 2729); test: LTEA_HepaRG_GCLC: Life Technologies and Expression Analysis (LTEA) Assay for Glutamate-cysteine ligase catalytic (GCLC) using HepaRG (AID 2283498)
In short: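 HepaRG, 48 h exposure, 8-pt half-log series from 100 uM, 0.5% DMSO vehicle; TaqMan qRT-PCR for GCLC mRNA, housekeeping-normalized; bidirectional curve fit vs DMSO baseline.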

[10] = read-out: growth arrest and DNA damage 45 (GADD45G), GADD45G (gene 10912); test: LTEA_HepaRG_GADD45G: Life Technologies and Expression Analysis (LTEA) Assay for growth arrest and DNA damage 45 (GADD45G) using HepaRG (AID 2283499)
In short: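 Human hepatic HepaRG line treated 48 h with chemicals (eight concentrations, half-log steps from 100 uM); transcript induction or repression of GADD45G scored by qRT-PCR versus DMSO vehicle.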

[11] = read-out: Glutamate-cysteine ligase regulatory (GCLM), GCLM (gene 2730); test: LTEA_HepaRG_GCLM: Life Technologies and Expression Analysis (LTEA) Assay for Glutamate-cysteine ligase regulatory (GCLM) using HepaRG (AID 2283500)
In short: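 In this multiplexed HepaRG gene-expression assay, GCLM mRNA change after 48 h treatment (8 concentrations, max 100 uM) was scored against DMSO by bidirectional curve fitting.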

[12] = read-out: Glutathione S-transferase M3 (GSTM3), GSTM3 (gene 2947); test: LTEA_HepaRG_GSTM3: Life Technologies and Expression Analysis (LTEA) Assay for Glutathione S-transferase M3 (GSTM3) using HepaRG (AID 2283501)
In short: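 Changes in GSTM3 expression, an oxidative-stress marker, were scored by bidirectional curve fitting against 0.5% DMSO vehicle. Human HepaRG cultures received chemicals for 48 h in duplicate, highest concentration 100 uM with half-log dilutions.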

[13] = read-out: Heat shock 70 kDa protein 1 (HSPA1A), gene 3303; test: LTEA_HepaRG_HSPA1A: Life Technologies and Expression Analysis (LTEA) Assay for Heat shock 70 kDa protein 1 (HSPA1A) using HepaRG (AID 2283502)
In short: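 An oxidative-stress marker readout: HepaRG cells treated 48 h in duplicate with an eight-point series (highest 100 uM) had HSPA1A mRNA quantified by TaqMan qRT-PCR. Activity was fitted in both directions using 0.5% DMSO as baseline.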

Measured: AC50

Cytochrome P450 3A7 (Homo sapiens), sequence (P24462 whole entry, looked up): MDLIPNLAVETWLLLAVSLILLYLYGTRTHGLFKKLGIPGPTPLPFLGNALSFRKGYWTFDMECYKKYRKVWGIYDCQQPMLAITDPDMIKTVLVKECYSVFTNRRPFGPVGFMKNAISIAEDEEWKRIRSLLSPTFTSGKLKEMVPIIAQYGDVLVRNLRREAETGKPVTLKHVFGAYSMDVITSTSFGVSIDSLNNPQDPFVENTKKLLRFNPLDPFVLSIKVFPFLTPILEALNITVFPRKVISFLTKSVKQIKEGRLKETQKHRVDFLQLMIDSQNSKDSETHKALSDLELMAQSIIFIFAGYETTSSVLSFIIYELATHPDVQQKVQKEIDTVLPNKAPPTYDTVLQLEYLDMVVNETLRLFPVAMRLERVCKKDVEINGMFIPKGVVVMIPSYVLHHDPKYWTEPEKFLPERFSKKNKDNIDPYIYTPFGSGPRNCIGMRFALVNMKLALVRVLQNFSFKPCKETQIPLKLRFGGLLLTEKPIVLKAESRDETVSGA

Cc1c(F)c(F)c(COC(=O)C2C(/C=C(\Cl)C(F)(F)F)C2(C)C)c(F)c1F (centres undefined)
active: [5] 63.1 µM
inactive: all other assays above

O=C(O)c1nc(Cl)ccc1Cl
inactive: CYP2C8 (gene 1558) | CYP2C9 (gene 1559) | CYP4A11 (gene 1579) | [1] | [2] | [3] | [4] | CYP3A5 (gene 1577) | [5] | [6] | [7] | [8] | [9] | [10] | [11] | [12] | [13]
active: [5] 33.4 µM | [8] 50 µM

Cc1cc(Cl)ccc1OCC(=O)O
active: CYP2C8 (gene 1558) 19.9 µM | CYP4A11 (gene 1579) 12 µM | [4] 18.8 µM | [7] 24.9 µM
inactive: all other assays above

CCOc1cc(Oc2ccc(C(F)(F)F)cc2Cl)ccc1[N+](=O)[O-]
active: CYP2C8 (gene 1558) 74.2 µM | CYP2C9 (gene 1559) 35.7 µM | CYP4A11 (gene 1579) 41.6 µM | [1] 78 µM | [4] 75.8 µM | [5] 30.4 µM | [6] 39.1 µM | [7] 34.8 µM | [8] 39.9 µM | [11] 50 µM
inactive: [2] | [3] | CYP3A5 (gene 1577) | [9] | [10] | [12] | [13]

COc1nc(NC(C)C)nc(NC(C)C)n1
active: [5] 23.1 µM
inactive: all other assays above

N#CC(CCc1ccc(Cl)cc1)(Cn1cncn1)c1ccccc1 (centres undefined)
inactive: CYP3A5 (gene 1577) | [9] | [12]
active: CYP2C8 (gene 1558) 73.7 µM | CYP2C9 (gene 1559) 59.8 µM | CYP4A11 (gene 1579) 38.8 µM | [1] 34.8 µM | [2] 79.3 µM | [3] 50 µM | [4] 11.7 µM | [5] 79.4 µM | [6] 40.4 µM | [7] 75.3 µM | [8] 68 µM | [10] 40 µM | [11] 67.3 µM | [13] 79.5 µM
